# From PubChem
# In the library only some 7.9% were active in any assay of this set; here they are far more common.
# MCF10A rerep: A quantitative high throughput screen for small molecules that induce DNA re-replication in MCF 10a normal breast cells. AID 624296, 2012. MCF 10A DNA re-replication, Hoechst nuclear intensity, 48 h. actives 2.9% (n = 350,000). Potency, µM (doses to about 46.1 µM), for the others: at the top dose activity, positive = re-replication, most hits filed as activators; note: % of control where 0% means no effect; nearly all actives have a fitted effect of over 50% in size
# SW480 rereplic: A quantitative high throughput screen for small molecules that induce DNA re-replication in SW480 colon adenocarcinoma cells; SW480 DNA re-replication, Hoechst DNA content imaging, 48 h; Potency, µM (titrated, usually from 46.1 µM), without a hit: at the top dose re-replication activation, usual class: activators; actives 1.8% (n = 340,000); AID 624297, 2012; note: % of control where 0% means no effect; nearly all actives have a fitted effect of over 55% in size
#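 SW480 cells exposed to compounds for 48 hr at 37 C, 5% CO2, then Hoechst-stained 40 min. Nuclear DNA content imaged by fluorescence scanning (405 nm excitation, 500-530 nm emission); re-replication scored as increased high-intensity nuclei.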
# HT1080 IDH1KD tx: qHTS for induction of synthetic lethality in tumor cells producing 2HG: qHTS for the HT-1080-IDH1KD cell line; HT-1080 IDH1 knockdown viability, ATP luminescence, 48 h; Potency, µM (top dose mostly 46.1 µM), without a hit: at the highest dose activity, negative = toxicity, most hits filed as cytotoxic; actives 2% (n = 360,000); AID 686971, 2013;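 note: 0% = DMSO wells and -100% = cell-free medium wells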
#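 Cytotoxicity counter-line: IDH1KD HT-1080, 48 h, CellTiter-Glo. Curves classed by r2, magnitude and activity.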
# KB-V1 cytotox: qHTS assay for MDR1-selective chemotherapeutics: Primary screen using the drug-selected MDR subline cells KB-V1; KB-V1 MDR cells viability, CellTiter-Glo, 72 h; Potency, µM (top dose mostly 46.1 µM), actives largely listed as cytotoxic; actives 3.4% (n = 400,000); note: % is set by controls: 0 for no effect and ±100 for the full control effect; nearly all actives have a fitted effect of over 60% in size
#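 Cytotoxicity toward P-gp-expressing KB-V1 cells was determined as loss of CellTiter-Glo luminescence after 72 h at 37 degrees C. Compounds were tested in quantitative HTS format across a concentration range, with curves fitted to normalized data.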
# HT1080-NT tox: qHTS for induction of synthetic lethality in tumor cells producing 2HG: qHTS for the HT-1080-NT fibrosarcoma cell line; HT-1080-NT fibrosarcoma viability, CellTiter-Glo ATP luminescence, 48 h; AID 686970, 2013; actives 1.6% (n = 360,000); Potency, µM (highest dose often 46.1 µM), for inactives: at the top dose activity, negative = less viability, most hits filed as cytotoxic;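 note: NT is the 2HG producing partner of a matched IDH1 knockdown line; 0% = DMSO-treated cells and -100% = media-only wells without cells; nearly all actives have a fitted effect of over 55% in size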
#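 Luminescent CellTiter-Glo readout after 48 hours of compound exposure at 37 degrees C defined viability of HT-1080-NT cells. Activity was normalized to DMSO wells and cell-free media wells; concentration-response curves were fitted and assigned curve classes.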
# KB-3-1 tox: qHTS assay for MDR1-selective chemotherapeutics: Primary screen using the parental adenocarcinoma cell KB-3-1; KB-3-1 viability, CellTiter-Glo ATP luminescence, 72 h; Potency, µM (highest dose often 46.1 µM), usual class: cytotoxic; actives 1.4% (n = 400,000); note: % is set by controls: 0 for no effect and ±100 for the full control effect; nearly all actives have a fitted effect of over 60% in size
#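 72 h, 37 °C compound treatment of KB-3-1 parental cells; CellTiter-Glo added, 10 min, luminescence read. Data corrected against DMSO-only plates and normalized before curve fitting.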
# * hit, by the source's call; i = inactive; ? = inconclusive; · = not tested or not shown; ! = a repeat was not active. Calls come from the whole dose curve; as a rule, active = well fitted curve in the direction sought with a large enough effect; inconclusive = small, poorly fitted or top-dose-only effect, or another doubt; inactive = no such curve, though single readings can be large; an effect the other way counts as inactive or inconclusive. Potency is the fitted concentration of half-maximal effect.
SMILES,MCF10A rerep,SW480 rereplic,HT1080 IDH1KD tx,KB-V1 cytotox,HT1080-NT tox,KB-3-1 tox
COC(=O)c1ccccc1NC(=O)N1CCN(S(=O)(=O)c2ccc(Cl)cc2)CC1,?,9.2µM*,?,?,0%,i
O=C(c1cc2ccccc2o1)N1CCN(c2ccccn2)CC1,1%,-6%,7%,i,13%,i
Cc1cccc(CN2CCc3c(OCC(=O)NCc4ccco4)cccc3C2=O)c1,4%,8%,-11%,15µM*,-5%,i
COCCn1c(C)cc(C(=O)COc2ccc(N(C)S(=O)(=O)c3ccc(C)cc3)cc2)c1C,6%,16%,-18%,·,-2%,·
CC(=O)N1CCN(c2ccc(NC(=O)COc3ccc(Cl)cc3Cl)cc2)CC1,23%,2%,-26%,?,-7%,i
COc1ccc(S(=O)(=O)N2CCCCC2c2cc(C(=O)Nc3ccc(F)c(Cl)c3)no2)cc1 (configuration not stated),·,·,?,i,?,i
COc1ccc(/C=N/NC(=O)c2cccnc2)cc1COc1ccc([N+](=O)[O-])c(C)c1,2.1µM*,12µM*,2.1µM*,?,2.6µM*,6.5µM*
Cc1cc(Nc2ccc(Cl)cc2)nc(NCc2ccccc2)n1,?,?,?,21µM*,?,?
CSc1ccc(Cl)c(C(=O)Nc2ccc(Cl)cn2)c1,21µM*,21µM*,5.8µM*,i,6.5µM*,23µM*
Cc1ccc2oc(-c3ccc(NC(=O)COc4ccccc4)cc3O)nc2c1,·,·,·,i,·,?
COc1ccc(C(C)(C)C)cc1NC(=O)c1[nH]c(C)c(C(C)=O)c1C,18µM*,?,-15%,?,?,?
O=C1CC(c2ccc(F)cc2)c2c(c3ccccc3[nH]c2=O)O1 (configuration not stated),·,·,·,i,·,i
CCOC(=O)N1CCN(c2c(NCc3ccc(F)cc3)c(=O)c2=O)CC1,?,3.3µM*,5.2µM*,i,5.2µM*,5.2µM*
O=C(Nc1ccccc1F)c1ccc(COc2ccc(Cl)cc2Cl)o1,15%,-10%,-4%,i,-4%,i
O=C(NNC(=S)NC(=O)c1ccccc1Cl)c1cccc([N+](=O)[O-])c1,?,10%,-19%,i,-4%,?
O=c1c2ccccc2sn1-c1ccccc1,9.2µM*,12µM*,16µM*,i,?,?
CC1(C(=O)NCCc2ccccc2)Cc2c(-c3ccc4c(c3)OCO4)ccnc2O1 (configuration not stated),·,·,?,i,?,i
O=c1[nH]nc(Sc2ncnc3sccc23)n1CCc1ccccc1,?,28%,?,i,18µM*,?
O=C(NN=C(Cc1ccccc1)Cc1ccccc1)c1ccc(F)cc1,3%,1%,2%,i,-1%,i
CC(=O)C1CCC2C3CC=C4CC(SC(=N)N)CCC4(C)C3CCC12C (configuration not stated),?,?,?,23µM*,?,?
Cc1cccc(N2CCN(C(=O)c3ccc4c(c3)c(C)c(C)n4C)CC2)c1C,·,·,·,i,·,i
COc1ccccc1CNC(=O)C1CCN(S(=O)(=O)c2ccc3c(ccn3C)c2)CC1,·,·,·,i,·,i
CS(=O)(=O)c1sc2nc(-c3cccs3)cc(-c3ccccc3)c2c1N,18µM*,?,-12%,i,-1%,i
CC1CCCCC1NS(=O)(=O)CCNC(=O)c1ccccc1 (configuration not stated),-9%,-3%,-3%,21µM*,-4%,i
CCn1nc(NC(=O)c2ccncc2)c2cc3ccc(C)cc3nc21,?,7%,?,9.2µM*,-27%,i
SMILES,MCF10A rerep,SW480 rereplic,HT1080 IDH1KD tx,KB-V1 cytotox,HT1080-NT tox,KB-3-1 tox
CCOC(=O)C1=CCN(S(=O)(=O)c2ccccc2C)C1c1cccc(Br)c1 (configuration not stated),·,·,?,?,?,i
Cc1cc(NC(=O)c2c(-c3ccccc3Cl)noc2C)no1,4%,-5%,-6%,13µM*,-8%,i
Cc1ccsc1/C=N/NC(=O)c1ccncc1,-7%,-9%,9%,i,-14%,i
CC(C)(C)OC(=O)N1CC=C2C(C#N)=C(N)C(C#N)(C#N)C(c3cccs3)C2C1 (configuration not stated),?,7%,-24%,9.2µM*,-28%,i
Cn1c(CSCc2ccc(F)cc2)nnc1SCC(=O)Nc1nccs1,7%,0%,-2%,23µM*,-27%,?
Cc1ccc(S(=O)(=O)Oc2ccccc2)cc1,-2%,-4%,3%,i,2%,i
Cn1c(=O)n(Cc2ccccc2)c(=O)c2c1nc1n2CCN1Cc1ccco1,0.73µM*,?,-3%,i,-7%,i
CC(=O)N(CCC(c1ccco1)C(C)C)Cc1ccc(Cl)cc1 (configuration not stated),4.1µM*,-3%,-14%,?,-10%,i
O=C(NCCOc1cccc(Oc2ccccc2)c1)c1cc(-n2cnnc2)ccc1Cl,3%,0%,?,16µM*,-15%,i
O=C(CCl)N(c1ccccc1)C1CCS(=O)(=O)C1 (configuration not stated),?,16µM*,18µM*,?,?,i
CCCCCCCCN1[C@@H](CC(C)=O)c2cc(C(F)(F)F)ccc2S1(=O)=O,10%,?,-3%,18µM*!,-11%,?
O=C1C=C(Nc2ccccc2)c2ccccc2C1=O,5.8µM*,2.6µM*,5.2µM*,?,?,5.8µM*
COc1ccc(-n2ncc(C(=O)Nc3cccc(C(F)(F)F)c3)c2C2CCN(C(=O)OC(C)(C)C)CC2)cc1,·,·,·,i,·,i
CC(=O)Nc1cc(-c2ccc(C(=O)NC3CC3)cc2)cn2c(-c3cccc(C(F)(F)F)c3)cnc12,·,·,16µM*,i,?,?
COC(=O)[C@@]12C[C@@H](CC(=O)NCc3cccc(C(F)(F)F)c3)C(=O)N(Cc3cccc4ccccc34)C1=CCC(C)(C)C2,·,·,?,?,?,i
COc1cccc(NC(=O)c2cc([N+](=O)[O-])ccc2NCc2cccnc2)c1,-1%,9%,-22%,3.7µM*,-28%,i
